Experimental findings from PubChem BioAssay AID751 (NMMLSC, 2007) are described below.

Structures are written as SMILES. Among all 24,000 compounds or so, about 40 (0.2%) were called active. Shown is part of a subset that was picked to be rich in actives. A number with no mark means an inactive call.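 Rule for the calls: active = inhibition of disassembly above about 33% (limit read from the data); inconclusive = likely self-fluorescent, control bead median signal at least 40; inactive = the rest.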

In the test the test system is 26S proteasome (yeast, GFP-tagged, ATP-dependent disassembly). Nature of the test: blockers of yeast 26S proteasome breakdown – biochemical, bead-based flow cytometry, GFP-tagged proteasome, primary screen (AID 751).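 Note: plate controls were ATP control with full disassembly for no effect and ATP-gamma-S intact proteasomes for full effect; higher percent means more bead fluorescence retained so stronger block of disassembly.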 The note with it: anti-FLAG beads, hits give high values, concentration not given here. A general note: Flow cytometry measures light scatter and fluorescence of single cells or particles in a stream.
As for `Cc1cccc(-n2c(C)nc3cc(C(=O)N4CCC5(CC4)OCCO5)ccc32)c1`, the inhibition of disassembly was 1.69%. The same measure for `O=C(NCC(c1cccnc1)N1CCN(c2ccccc2)CC1)Oc1ccccc1` (stereo not given): 44.6% (active); for `CCOC(=O)C1=C(C)OC(N)=C(C(=O)OC)C12C(=O)Nc1ccc(Br)cc12` (stereo not given): -0.24%.

For the molecule `CC(C)c1ccc(O)c(CN2CCN(c3ccccc3)CC2)c1`, the inhibition of disassembly is 0.72%. The same measure for `COc1ccccc1N1CCN(C(CNC(=O)Oc2ccccc2)c2cccnc2)CC1` (stereo not given): 19.4%.
